From the supplement of paper PMC11417369
The full ranking holds about 25,000 sequences; the median of “ln(normalized median fluorescence intensity)” is about 9.7, and the highest 2% start at about 11. Only a selection was taken, and the highest values are over-represented in it overall.

tested on: PfAP2-HC AP2 domain (GST-tagged); assay: gcPBM binding intensity (ln(normalized median fluorescence intensity)); higher = stronger DNA binding
Outline: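 DNA-binding domains from P. falciparum, fused to GST and produced in E. coli, were put on an Agilent 4 × 180k double-stranded probe array for 1 h in 1× PBS holding 1% milk, 0.2 mg/ml BSA, 0.5% salmon testes DNA and 0.03% Triton X-100. Probes were primer-extended, 36 bp long and drawn from intergenic genomic regions, with negative controls included. After Alexa488 anti-GST antibody detection and a 488 nm scan, binding intensity was set as the highest Masliner-normalised natural-log median intensity across replicate spots of either probe orientation.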

Sequence | gcPBM binding intensity (ln)
AAAAAAAAAATATACACACACACATACACATAAATA [CACACA_site3808] | 10.4
AATATATAGAGAGATATGCACACTGTATGAATGCAC [CACACA_site2677] | 9.78
GAGTTTTAATGTAATAGTACTTTAATTATTATATAT [XGTACX_site4527] | 9.7
TATATATACAGACACATACACACAAATAAAAAAACA [CACACA_site3413] | 10.3
TTGTAAGAAAAACACACACACACATATATATATATA [CACACA_site795] | 10.3
TTTATTCAAATATAATGTACTTTCTACAAATTCAAT [XGTACX_site8119] | 9.43
ATAAAATGAACAAACACACACACATATATATATATA [CACACA_site2402] | 10.9
ACTTGACACGGACACACACACATATATAAAAAAAAA [CACACA_site4576] | 10.5
TATAATAAAATATGTACACACATACAGACATATATA [CACACA_site6693] | 9.99
ATAATATATACGTGTGTGCACATGACAAAAGCATAT | 10.6
AAAAATATAAACTGCACACACACAAAAAAAGAAAAA [CACACA_site648] | 10.8
TAAAACATAAGAGACACACACACATATATATATATA [CACACA_site3643] | 10.9
CTTTGTGTTAAAAGTAGTACACCAAAAATATGACTT [XGTACX_site622] | 9.55
ACACAAAAAATAAAAATATATATATATTATATATAT [CACACA_negctrl_site1489] | 9.75
TATATATAGAAACACACACACACATATATATATATT [CACACA_site2539] | 11.3
TATTATTTTTCATATGCATGCAAAAATAAAAAAATA [TGCATGCA_site350] | 9.31
ATTAAATCTATATATACACACATGTTTGGTATATTC [CACACA_site2657] | 9.87
TATACATACATACATACACACACACCGATATATATA [CACACA_site7896] | 10.2
AAGAAAAACTTTACGTGTACCAAACATCCTGCCAAC [XGTACX_site598] | 9.91
CTATTTCAGAAACACACACACACAAACAAACATATA [CACACA_site978] | 10.4
TATATATATGGACACACACACATATAAATAAATAAA [CACACA_site4406] | 10.7
CTAATCGTGCACAACTGTACATTTGTCAAGGGCAAT [XGTACX_site8662] | 9.62
TACCTATACAGACACACACACACACGCCCACAAAAA [CACACA_site6375] | 11.1
TAAATTATAAATTGCACACATATTTTTATATTTATA [CACACA_site2976] | 9.77

Sequence | gcPBM binding intensity (ln)
CACAACATATATATATATATATATATATATATGTGT [CACACA_negctrl_site28] | 9.39
AAAGGTGTATTTAATACACACGTGTCATTAAAATTG [CACACA_site4508] | 9.71
AATACTTACCAAAATACACACACACCCAAAATATAT [CACACA_site8559] | 10.3
TTTCTTTTTCGATATACACACTGTATGTGTCTAAAA [CACACA_site6054] | 9.95
TATTTATTTATTTATGCATGCATGAATAATTTTTAC [TGCATGCA_site31] | 9.62
AAAACAAACGGACACACACACATATATATATATATA [CACACA_site5924] | 10.5
CAATGTTGTACATACACACACACAAAAAAAAAATAA [CACACA_site2407] | 11.4
TATTTATGCACGCGTGCACACACATATGAAAAAAGG [CACACA_site9090] | 9.87
TATAATTATATAAATTGTACATAAAAAGTTTTTACT [XGTACX_site3621] | 9.45
AAAGGTAAATGTAAATAAATAAATAATAAATATATA [GTGCAC_negctrl_site681] | 9.77
ATATTTATATATATATGTACATATGTGTGTTTTTAT [XGTACX_site3956] | 9.91
AATGGTAATCCACATACACACACACCGACACATATA [CACACA_site8876] | 11.1
TTTCCTTACCCTTTCCTGGTGTAGAAATTATACTCT [TGCATGCA_negctrl_site116] | 9.61
ATAATGAAAAGGAACATACACACCCCATATAAATAT [CACACA_site3442] | 10.3
ATATATATTTATTTATGTACGAATAAATTTACGAAT [XGTACX_site5190] | 9.51
ACCTAAAATAACTACACACACATAAAAAAAAAAAAA [CACACA_site2529] | 10.2
AAAAAATAAATAAACATAAATAAATAAATAAATATA [XGTACX_negctrl_site340] | 9.73
AGTCAATTTTGTGTGTCAACATTTATATAAAGAATG [TGCATGCA_negctrl_site400] | 9.71
TACATCTGTAATGTGTGTACATATATGTATATATTT [XGTACX_site1805] | 9.87
CATTATAAGAAACACACACACATATATATATATATA [CACACA_site1051] | 10.1
TTAAAATTTTTCAAAAGTACATAAATAATATATATT [XGTACX_site4694] | 9.32
ATATAAGAAAAGCACACACACACAAAAAAAAAAAAA [CACACA_site2827] | 11.1
AAGGAAAAACCATTCGCACACACACCGAATATATAA [CACACA_site8403] | 10.2
ACAAGAATACACCACGCACACACACTAGAGAAAAAA [CACACA_site9276] | 11.6

Sequence | gcPBM binding intensity (ln)
ATAAAGAAACATATATGTACTTATATATATATATAT [XGTACX_site5625] | 9.69
AAAAAAAATACATACACACACACACGCACATATATA [CACACA_site7645] | 11.7
ATTATATATATCAGGTGTACGTAAAAAAAATGGACG [XGTACX_site1028] | 9.88
ACATTATATAAAATATGTACATATAAAAAATTCTAT [XGTACX_site1617] | 9.77
AATTATATATTATAATGTACATATATATAACTATAC [XGTACX_site1865] | 9.67
TTCTTTAAAATATTATGTACACATTGCGAACAGTTT [XGTACX_site5418] | 9.76
AAACTTGACAGACACACACACACATATATAAAAAAA [CACACA_site757] | 10.4
TATCTCATAGTATACACACACACACCCACCCATATA [CACACA_site1739] | 10.7
TTTATTTATTAAGAATGTACATGTATTTGTTAAATA [XGTACX_site4465] | 9.4
TAATAAAATAATATCACACATATTTATATATATTAT [CACACA_site5814] | 9.61
AAATATATTTTTTTTTGTACTCAAAAAGAAAAAAAA [XGTACX_site8540] | 9.05
TAAGAAAAATATATATGTACACATATATATATATAT [XGTACX_site8542] | 9.61
CATACCTATAGACACACACACACACGCACGCACAAA [CACACA_site6374] | 10.4
AAAAGGAACAGACACACACACATATATAAATATGTA [CACACA_site7656] | 10.5
GGATATAACAAACACACACACACATATATATATATT [CACACA_site4141] | 11.2
CTTATCAAAAAAAAAGCATGCCACAGGCAAAAGGTA [TGCATGCA_site574] | 9.71
TATACGCAGAAACACACACACAAAAAAAAAAAAAAA [CACACA_site427] | 10.5
CATACACAAGAAAATTCACACACACCCATATATATA [CACACA_site9288] | 11.3
TAAAGTATTACAACCACACACACACCCATATATTAT [CACACA_site4159] | 11.1
TCTCATAGTAAACACACACACACACCCACATATATA [CACACA_site5034] | 10.6
TTGTTATAGAAGCATTCACACACACCCATACATACA [CACACA_site8414] | 10.8
AAATATAAATGGTAATACACATACACACACACATAC [XGTACX_negctrl_site459] | 10.5
CATAAATACAAATATACACACATATTTATATTTATA [CACACA_site7277] | 9.78
ACATTATGCCATAAATGTACACATACATATACACAG [XGTACX_site1330] | 9.66

Sequence | gcPBM binding intensity (ln)
TATATATATTTATACACACACATATATTTATATATT [CACACA_site484] | 9.97
TATATATATGGACACACACACATATATATATATTTT [CACACA_site5409] | 10.3
TGGGAGCACAGACACACACACACACCCATATATATA [CACACA_site335] | 10.5
CATACTCACCAACACACACACACACCCATATAGAAT [CACACA_site592] | 11.1
TTCCCATGTAATATTAAACACACACCCATATAACAC [CACACA_site7905] | 10.5
TACAAAATGGGGAACACACACATATATAAATAAATA [CACACA_site7751] | 11.1
CAAATACACCAACACACACACACAAAAAAAAAAAAA [CACACA_site514] | 11.3
AAATTTGGCAGACACACACACACACGCACACGCACA [CACACA_site6423] | 11.5
ATATAAATATTCCACACACACACAAAAAAAAAAAAA [CACACA_site7678] | 11
AGATAAAAAAAGTACACACACACATATATATATATA [CACACA_site3072] | 10.4
CATACATACATACATACACACATACATATGTATTTA [CACACA_site5384] | 9.99
ATAATATGAAAACACACACACACACTAATAAAAAAA [CACACA_site8617] | 11.5
TCTTTATTATTCGCCACACACATATATATATATATA [CACACA_site3077] | 10.1
ATAATCCTTAGACACACACACACACGAATAAATAAA [CACACA_site6364] | 11.3
CATTATTTATTTTAATGTACTTATTTTTAAATTGGT [XGTACX_site8038] | 9.54
TTTTTTAAAGCCTGTTCATCATCCTTACCTATCAAC [GTGCAC_negctrl_site452] | 9.49
AATAGTACAAAAAAAAAAAAAAAAAAAAAAAAAAAA [CACACA_negctrl_site1376] | 8.9
CACAAAGACACAAACACACACACACCCACATACATA [CACACA_site452] | 10.5
TGCAGTCTGGAGAAAAGTACACAGTATCTGGTAGCT [XGTACX_site2013] | 9.58
AAAAAAAAAAAAAACACACACACAAAAAAAAATATA [CACACA_site1104] | 11.3
CTCATTTTTGTACAGGTGCACTTATCGTTACACTAT | 9.93
